About 83,000 compounds went through this panel and 20% of them were active in at least one assay; those are over-represented in the sample as a whole.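 Compound tested at a single concentration for 48 hours in 96-well plates; a percent growth value below 10 was scored as active.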 Values without a mark were called inactive. The source made the active and inactive calls.
How the values were obtained:
Assay in all cases: NCI-60 one-dose screen, 48 h (100 = growth as untreated, 0 = no growth, -100 = all killed)
Conditions in all cases: 10 µM unless noted
DU-145 prostate = test system: DU-145 prostate
K-562 leukemia = test system: K-562 leukemia
MALME-3M melanoma = test system: MALME-3M melanoma
MDA-MB-231 breast = test system: MDA-MB-231 breast
RXF 393 renal = test system: RXF 393 renal
SF-268 CNS = test system: SF-268 CNS
SF-295 CNS = test system: SF-295 CNS
SF-539 CNS = test system: SF-539 CNS
UACC-257 melanoma = test system: UACC-257 melanoma
M14 melanoma = test system: M14 melanoma
HCT-15 colon = test system: HCT-15 colon
HT29 colon = test system: HT29 colon
SNB-75 CNS = test system: SNB-75 CNS
SNB-19 CNS = test system: SNB-19 CNS
U251 CNS = test system: U251 CNS
PC-3 prostate = test system: PC-3 prostate
SK-MEL-5 melanoma = test system: SK-MEL-5 melanoma
UACC-62 melanoma = test system: UACC-62 melanoma
LOX IMVI melanoma = test system: LOX IMVI melanoma
SK-MEL-28 melanoma = test system: SK-MEL-28 melanoma

Compound	growth (DU-145 prostate) [%]	growth (K-562 leukemia)	growth (MALME-3M melanoma)	growth (MDA-MB-231 breast)	growth (RXF 393 renal)	growth (SF-268 CNS) [%]	growth (SF-295 CNS)	growth (SF-539 CNS)	growth (UACC-257 melanoma)	growth (M14 melanoma)	growth (HCT-15 colon)	growth (HT29 colon)	growth (SNB-75 CNS) [%]	growth (SNB-19 CNS) [%]	growth (U251 CNS)	growth (PC-3 prostate)	growth (SK-MEL-5 melanoma)	growth (UACC-62 melanoma)	growth (LOX IMVI melanoma)	growth (SK-MEL-28 melanoma)
Cc1cc2nc(-c3c(N)ncc(C#N)c3-c3ccc(Cl)cc3)[nH]c2cc1C	31.9	62.9%	63%	66.4%	70.9%	73.4	58.3%	-9.94% (active)	51.9%	53.7%	67.2%	29.8%	56.6	84.7	18%	53.5%	71.9%	57.8%	51.7%	57.6%
O=C(Nc1ccc(-n2cc(-c3ccncc3)c(-c3ccc(O)c(Cl)c3)n2)cc1)Nc1ccc(Cl)c(C(F)(F)F)c1	29.5	17.1%	13.3%	-39.7% (active)	-74.4% (active)	18.4	-10.3% (active)	13.7%	47.5%	7.1% (active)	9.15% (active)	47.9%	28	27.7	5.79% (active)	1.79% (active)	-73.6% (active)	9.18% (active)	16.6%	20.1%
O=C(NCCNc1nccc(-c2c(-c3cccc(O)c3)nc3sccn23)n1)c1ccc(N2CCOCC2)c(C(F)(F)F)c1	94.9	63%	-4.27% (active)	64.9%	57.6%	79.1	67.5%	77.8%	15.8%	19.1%	80.1%	68.6%	58	107	82%	56.6%	40%	5.88% (active)	42.2%	42.8%
COc1cc(C(=O)C[n+]2ccccc2)ccc1OC(C)=O	106	101%	105%	102%	92%	98.4	97.4%	94.3%	95.4%	94.9%	103%	108%	87.6	98.6	98.9%	89.9%	98%	97.1%	101%	107%
CN(C)CC/C=C1\c2ccccc2Sc2ccc(Cl)cc21	90.9	16.4%	69.8%	69%	41.2%	68.8	75.4%	92.3%	-54.4% (active)	-57.5% (active)	78.9%	30.6%	52.4	85.2	49.5%	65%	34.1%	47.1%	53.6%	55.9%
CCCCNc1cc(C(=O)O)cc(S(N)(=O)=O)c1Oc1ccccc1	110	98.2%	96.2%	122%	91.1%	105	102%	105%	105%	109%	108%	112%	90.4	106	99.8%	95.7%	95.3%	101%	93.5%	109%
COc1ccc(-c2nnc(SCC(=O)Nc3ccc(C(=O)/C=C/c4ccc(Cl)cc4)cc3)o2)cc1OC	78.9	52%	5.79% (active)	76.3%	95.9%	82.2	80.4%	54.5%	91.4%	81.7%	81.3%	89.8%	71.4	84.6	88.5%	84.6%	56.7%	62.7%	79%	82.2%
c1ccc(CNCCN(CCNCc2ccccn2)Cc2ccc3ccccc3c2)nc1	13.7	-0.99% (active)	24.6%	4.02% (active)	45.1%	19	-35.6% (active)	-34.8% (active)	31.7%	-49.4% (active)	1.52% (active)	6.31% (active)	21.2	18.3	3.09% (active)	-0.81% (active)	-43.1% (active)	-23.4% (active)	0.713% (active)	5% (active)

Reference: PubChem BioAssay (NCI)
